The results in this text go back to PubChem BioAssay AID588590 (National Center for Advancing Translational Sciences (NCATS), 2011).

Molecules are shown by their SMILES. Where “and” joins values, the source holds several entries; their conditions need not be identical. Equal entries are not always repeated. Screen size: about 390,000 compounds; about 4,000 (1%) were called active. Not shown: some 7% with an inconclusive outcome. The sample holds actives, similar compounds and a random draw of the others, so the mix is not that of the screen. Calls follow the shape of the dose curve; as a rule, active = well fitted inhibition curve with a large enough effect; inconclusive = small, poorly fitted or top-dose-only effect, or another doubt; inactive = no such curve, though single readings can be large or run the other way. More than one record can exist for a structure, and the calls need not agree.
Potency is read from the fitted curve at half-maximal effect.

In this experiment the target is DNA polymerase iota (Homo sapiens) (UniProt Q9UNA4). Briefly: qHTS for Inhibitors of Polymerase Iota. Particulars: Pol iota fluorescent replication assay, 10 min; series mostly up to 115 µM; activity, negative = inhibition: at the top concentration. The gist of the method: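 Fluorescent replication assay read twice, at 0 min and 10 min after adding 50 nM (final) substrate. Enzyme (10 nM) and compounds were first incubated 15 min at room temperature; enzyme-free buffer wells were negative controls.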
Sequence of DNA polymerase iota (Homo sapiens) (Q9UNA4 whole entry, looked up): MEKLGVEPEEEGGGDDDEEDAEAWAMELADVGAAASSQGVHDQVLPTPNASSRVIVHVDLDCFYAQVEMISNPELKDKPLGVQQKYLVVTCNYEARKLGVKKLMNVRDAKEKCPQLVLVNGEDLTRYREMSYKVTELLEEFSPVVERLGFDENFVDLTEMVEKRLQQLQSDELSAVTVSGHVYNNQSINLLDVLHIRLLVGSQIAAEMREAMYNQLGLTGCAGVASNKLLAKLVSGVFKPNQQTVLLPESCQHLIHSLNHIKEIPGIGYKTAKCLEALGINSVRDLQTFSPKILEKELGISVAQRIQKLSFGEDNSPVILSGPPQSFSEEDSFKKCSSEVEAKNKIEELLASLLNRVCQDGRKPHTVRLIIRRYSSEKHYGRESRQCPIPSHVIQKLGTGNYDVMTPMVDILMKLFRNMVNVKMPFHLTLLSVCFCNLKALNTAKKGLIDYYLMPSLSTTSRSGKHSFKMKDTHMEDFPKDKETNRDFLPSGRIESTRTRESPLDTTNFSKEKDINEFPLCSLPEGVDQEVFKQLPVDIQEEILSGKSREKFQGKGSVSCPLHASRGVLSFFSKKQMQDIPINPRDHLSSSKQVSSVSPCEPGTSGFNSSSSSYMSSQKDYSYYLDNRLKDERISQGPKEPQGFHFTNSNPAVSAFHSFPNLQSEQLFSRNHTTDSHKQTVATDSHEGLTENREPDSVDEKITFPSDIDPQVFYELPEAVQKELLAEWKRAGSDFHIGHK
Turning to `O=C1O/C(=C\c2ccc(O)cc2)C(O)=C1c1ccc(O)cc1`, the “activity, negative = inhibition” value is -25.4% (inactive).

With `O=C(CCc1nc2sc3c(c2c(=O)[nH]1)CCCC3)NCC(=O)Nc1ccccc1Br`, the Potency was 50.1 µM (active).

Regarding `COc1cc2nc(N3CCCN(C)CC3)nc(NC3CC3)c2cc1OC`, the “activity, negative = inhibition” value is 28.6% (inactive).

Turning to `O=C(O)C1=C/C(=C/C=[N+]2c3cc(O)c(O[C@H]4OC(CO)[C@@H](O)[C@@H](O)[C@@H]4O)cc3C[C@@H]2C(=O)[O-])C[C@H](C(=O)O)N1` (stereo partly drawn), the “activity, negative = inhibition” value is -28% (inactive).

As to `CC(=O)c1cc(C#N)c(SCC(=O)Nc2nccs2)nc1C`, the “activity, negative = inhibition” value is 33.6% (inactive).

`CCOc1ccc(NC(=O)COc2ccc(C(=O)N3CCC(C(N)=O)CC3)cc2OC)cc1`: the “activity, negative = inhibition” value was 24.4% (inactive).

`CCc1ccc(S(=O)(=O)c2nnn3c2nc(NCc2ccccc2OC)c2cc(Cl)ccc23)cc1`: the “activity, negative = inhibition” value was 26.5% (inactive).

Regarding `Cc1sc2nc(CSCC(=O)Nc3c(Cl)cccc3Cl)[nH]c(=O)c2c1C`, the “activity, negative = inhibition” value was -1.49% (inactive).

On to `CCN(CC)S(=O)(=O)c1cccc(-c2n[nH]c(=S)n2/N=C/c2ccc(C(=O)OC)cc2)c1`, for which the “activity, negative = inhibition” value was 10.3% (inactive).

Turning to `CCC(CC)c1nn2cc(-c3ccccc3)nc2s1`, the “activity, negative = inhibition” value is -4.42% (inactive).

As for `Cc1nc2ccc(S(=O)(=O)NC(C(=O)NCc3ccccc3Cl)C(C)C)cc2s1` (stereo not drawn), the “activity, negative = inhibition” value was 66.7% (inactive).

As for `COc1ccc(Nc2ncc3c(n2)CCN(C(=O)OC(C)(C)C)C3)cc1`, the “activity, negative = inhibition” value was 10.5% (inactive).

Consider `Cc1cc(C)c2nc(N3CCC(C(=O)NCCN4CCOCC4)CC3)sc2c1`, for which the “activity, negative = inhibition” value was 12.1% (inactive).

With `Cc1ccc(C(=O)N2CCc3cc(CNC(=O)c4ccc(Br)cc4)ccc32)cc1`, the “activity, negative = inhibition” value is 14% (inactive).

In the case of `COc1ccc(OC)c(CNC(=O)CN2C(=O)CCn3nc(-c4cn(C)c5ccccc45)cc32)c1`, the “activity, negative = inhibition” value is -3.3% (inactive).

As for `Cc1ccsc1C(=O)NCCc1ccco1`, the Potency is 39.8 µM (active).

In the case of `NS(=O)(=O)c1ccc(NS(=O)(=O)/C=C/c2ccccc2)cc1`, the “activity, negative = inhibition” value is 30% (inactive).

As for `COc1cc(OC)cc(-c2nc3nc(C)c(CCC(=O)Nc4ccc(C)cc4)c(C)n3n2)c1`, the “activity, negative = inhibition” value was 25.1% (inactive).

On to `C=CCC1=C/C(=C\c2c(N)n3nc(CC(=O)N4CCOCC4)sc3nc2=O)C=C(OC)C1=O`, for which the Potency is 22.4 µM (active).

Turning to `CC1CCCCN1S(=O)(=O)c1ccc(F)c(C(=O)Nc2ccccc2C(F)(F)F)c1` (stereo not drawn), the “activity, negative = inhibition” value was 13.6% (inactive).

Take `COc1cc2[nH]c(C)c(CCN3CCN(c4ccccc4)CC3)c2cc1OC`: the “activity, negative = inhibition” value was 14.1% (inactive).

Take `COc1ccc(NC(=O)CN2C(=O)C(c3ccccc3)=NC23CCCCCC3)cc1OC`: the “activity, negative = inhibition” value was -12.5% (inactive).

On to `Cc1nn(-c2ccc(F)cc2)c(Cl)c1/C=C(/CCC(=O)O)c1nc2ccccc2s1`, for which the “activity, negative = inhibition” value is 58% (inactive).

For `CCNC(=O)Cn1nc(C)n2c(cc3c(OC)cccc32)c1=O`, the “activity, negative = inhibition” value is 2.21% (inactive).

Turning to `COc1ccc(C(=O)Nc2cccc(/C=C(/CCC(=O)O)c3nc4ccccc4s3)c2)cc1`, the Potency was 12.6 µM (active).

Consider `COc1ccc(Nc2cc(C(=O)NCCCN(C)c3ccccc3)c3ccccc3n2)c(OC)c1`, for which the “activity, negative = inhibition” value was -12.6% (inactive).

For the compound `O=C(NCc1ccccc1)c1cc(-c2cccc(Cl)c2)on1`, the “activity, negative = inhibition” value is -3.04% (inactive).

As for `CC(CCCc1ccccc1)NC(=O)c1nn(-c2ccc(Cl)cc2)nc1CO` (stereo not drawn), the “activity, negative = inhibition” value was 0.647% (inactive).

Turning to `CCc1ccc2ncc3c(-c4ccc(C)cc4)nn(CC(=O)NCc4ccccc4)c3c2c1`, the “activity, negative = inhibition” value was -9.65% (inactive).

Take `COc1ccc(NC(=O)C2CCCN(S(=O)(=O)c3cccc4nonc34)C2)cc1Cl` (stereo not drawn): the “activity, negative = inhibition” value is -4.75% (inactive).

Consider `CN(C)c1ccc(/C=C/c2sc3ccccc3[n+]2CCCCBr)cc1`, for which the “activity, negative = inhibition” value was 41.8% (inactive).

On to `COC(=O)C1=C(c2ccccc2)c2ccccc2S(=O)(=O)N1CC(=O)Nc1ccccc1C(F)(F)F`, for which the “activity, negative = inhibition” value was -2.37% (inactive).

Take `COc1ccc2c(c1)c(=Cc1ccc(N(C)C)cc1)c1cc(-c3ccccc3)[n+](C)n12`: the Potency was 39.8 µM (active).

Turning to `CN(CCC#N)c1ccc(C=O)cc1`, the “activity, negative = inhibition” value was 1.08% (inactive).

For the compound `COc1ccc(C(CCN2CCOCC2)c2c(OC)cc(OC)c3c2OC(=O)CC3c2ccc(OC)cc2)cc1` (stereo not drawn), the “activity, negative = inhibition” value was -4.09% (inactive).

Take `O=c1c2c(-c3ccccc3)ccnc2[nH]n1-c1ccccc1`: the Potency result is “inactive and 89.1 µM (active)”.

As for `c1ccc(Cn2nnc3c(N4CCCCC4)ncnc32)cc1`, the “activity, negative = inhibition” value is 47.3% (inactive).

On to `O=C(CSc1nc2ccccc2c(=O)[nH]1)Nc1nc(-c2ccc(Br)cc2)cs1`, for which the Potency is 6.31 µM (active).

For `O=C(Cn1c(=O)nc(-c2ccccc2)c2cc(Cl)ccc21)NCc1ccc(Cl)cc1`, the “activity, negative = inhibition” value was 12.4% (inactive).

As for `CCOCCCn1c(SCC(=O)Nc2ccc(CC)cc2)nc2ccccc2c1=O`, the “activity, negative = inhibition” value is 2.09% (inactive).

`Cc1ccc(OCC(=O)NCCCNC(=O)c2cccnc2)cc1C`: the “activity, negative = inhibition” value was -14.2% (inactive).

Regarding `O=C1C2C3C=CC(C4CC34)C2C(=O)N1/N=C/c1ccc(-c2ccccc2[N+](=O)[O-])o1` (stereo not drawn), the “activity, negative = inhibition” value is -5.9% (inactive).

On to `O=C(Cn1cc(SCc2ccccc2)c2ccccc21)N1CCCCC1`, for which the “activity, negative = inhibition” value is 17.4% (inactive).

As to `CC(C)(C(=O)NO)c1ccccc1`, the “activity, negative = inhibition” value was 22.6% (inactive).

With `CN(N=O)c1ccc(C=C2c3ccccc3-c3ccccc32)cc1`, the “activity, negative = inhibition” value was -8.63% (inactive).

On to `COc1cc(O)c2c(=O)c3c(O)c(O)ccc3oc2c1OC`, for which the “activity, negative = inhibition” value is -4.12% (inactive).

On to `COc1ccc(CCNC(=O)Cn2c(=O)cc(C(F)(F)F)c3c(C)nn(C)c32)c(OC)c1`, for which the “activity, negative = inhibition” value was -7.16% (inactive).

Regarding `Cc1ccc(/C=C/C(=O)Nc2ccc([N+](=O)[O-])c(NC(=O)/C=C/c3ccc(C)o3)c2)o1`, the Potency was 25.1 µM (active).
